# Test results taken from PubChem BioAssay AID504832 (National Center for Advancing Translational Sciences (NCATS), 2011).
# In all, about 310,000 compounds went through this assay and about 18,000 (5.8%) were called active. Not shown: some 22% with an inconclusive outcome. The entries come from a sample that favours actives as a whole. A call without a number means that no potency is given here. Unmarked numbers belong to inactive results. Calls follow the shape of the dose curve; as a rule, active = well fitted inhibition curve with a large enough effect; inconclusive = small, poorly fitted or top-dose-only effect, or another doubt; inactive = no such curve, though single readings can be large or run the other way.
# Test: Primary qHTS for delayed death inhibitors of the malarial parasite plastid, 48 hour incubation
# Settings: P. falciparum luciferase growth in erythrocytes; series mostly up to 28.7 µM
# Procedure, shortened: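 Luminescence readout; reporter = integrated firefly luciferase in P. falciparum. RBC culture at 2% hematocrit, 0.1% parasitemia final, 37 C/5% CO2; decreased signal taken as growth inhibition.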
# Potency is read from the fitted curve at half-maximal effect.
SMILES,Potency,"activity change, negative = inhibition"
CC(C)C(NC(=O)c1c(F)cccc1F)C(=O)NCc1ccncc1 (stereo not given),inactive,–
CCOC(=O)C1=C(c2ccc(OC)cc2)C(=O)c2ccccc2C1=O,2.94 µM (active),–
CCNS(=O)(=O)c1ccc(CCC(=O)N2CCN(c3ccc(OC)cc3)CC2)cc1,inactive,–
CC(=O)c1sc(NC(=O)CCCOc2ccccc2C)nc1C,inactive,–
CCOc1ccc(NC(=O)CSc2nc3ccccc3c(=O)n2Cc2cccs2)cc1,inactive,–
COc1cccc(-c2cc(C(=O)N3CCN(c4ccccc4OC)CC3)no2)c1,inactive,–
CC(C(=O)c1ccc(-c2ccccc2)cc1)[n+]1cccc(Br)c1 (stereo not given),inactive,–
Cc1cccc(C(C)C)c1NC(=O)COC(=O)C1CC(=O)N(Cc2ccccc2)C1 (stereo not given),inactive,–
CCOc1ccc(-c2n[nH]c(C)c2-c2ccccn2)c(O)c1,inactive,–
O=C(CN1CCC(NC(=O)C2CC2)CC1)Nc1ccccc1[N+](=O)[O-],inactive,–
COc1cc(C(=O)NCC2(c3ccccc3)CCCC2)ccc1OC(C)C,14.7 µM (active),–
COc1ccc(CNC(=O)C2CCN(S(=O)(=O)N3CCOCC3)CC2)cc1,inactive,–
COc1ccccc1C(=O)Nc1cccc(C(=O)N2CCOCC2)c1,inactive,–
Cc1n[nH]c(=O)n1-c1ccc(Oc2ccccc2)cc1,inactive,–
CCOC(=O)N1CCN(S(=O)(=O)c2ccc(OC)cc2)CC1,inactive,–
O=C(NCC(=O)N1CCN(c2ccccc2F)CC1)c1cccs1,inactive,–
O=C(Nc1ccc(Br)cn1)c1ccc([N+](=O)[O-])o1,inactive,–
CCOc1ccc(C(C)NC(=O)CN2C(=O)NC3(CCCCC3)C2=O)cc1OCC (stereo not given),inactive,–
CCN(CC)c1ccc2cc(C(N)=O)/c(=N\NC(=O)c3ccncc3)oc2c1,inactive,–
CN1C(=O)[C@H]2[C@@H](C3CC3)N3C(=O)CN(Cc4ccccc4)C(=O)[C@@]3(C)[C@H]2C1=O,inactive,–
O=C1CC(c2cccc(Br)c2)C2=C(CCCC2=O)N1 (stereo not given),inactive,–
O=C(NC(Nc1nc2ccc([N+](=O)[O-])cc2s1)(C(F)(F)F)C(F)(F)F)c1ccccc1,1.65 µM (active),–
Cn1c(=O)n(C)c2cc(C(=O)Nc3ccc(Br)cc3)ccc21,inactive,–
CCN(C(=O)COC(=O)c1cc(S(=O)(=O)N2CCc3ccccc32)ccc1OC)C1CCS(=O)(=O)C1 (stereo not given),inactive,–
O=C(COc1ccccc1)Nc1cc2c3c(c1)CC(=O)N3CCC2,inactive,–
COc1ccc(Cc2nnc(NC(=O)c3ccc(OC)cc3OC)s2)cc1,1.65 µM (active),–
Cc1cc(Cl)nc(NC(=O)Nc2cccc(Cl)c2)n1,inactive,–

SMILES,Potency,"activity change, negative = inhibition"
O=C(COc1ccc(Cl)cc1)Nc1ccc2oc(=O)ccc2c1,inactive,–
CC(C(=O)NC1CCCCC1)N1C(=O)c2cccc3cccc1c23 (stereo not given),inactive,–
CC(=O)c1c(C)[nH]c(C(=O)COc2ccc3c(C)cc(=O)oc3c2)c1C,inactive,–
COc1ccc(CCNS(=O)(=O)c2ccc(C(=O)NCc3ccco3)cc2)cc1OC,inactive,–
CCC(C(=O)N1CCN(S(=O)(=O)c2sc(C(=O)O)c(C)c2C(=O)O)CC1)c1ccccc1 (stereo not given),inactive,–
Cc1nn(CCCC(=O)NCc2ccccc2Cl)c(=O)c2nccn12,inactive,–
O=S(=O)(Nc1ccccc1Cl)c1cccc2nsnc12,inactive,–
c1ccc2c(c1)CSc1sccc1C2=C1CCNCC1,11.7 µM (active),–
CCN1CCCC1Cn1cnc2c([nH]c3cc(OC)ccc32)c1=O (stereo not given),inactive,–
Cc1c(C(C)(C)O)[nH]c2ccc(C#N)cc12,inactive,–
CN(C)C(=O)c1ccc(NC(=O)COC(=O)c2cc3c(s2)CCCCC3)cc1,inactive,–
Cc1ccc(CN(C)Cc2cc(=O)oc3cc(C)c(Cl)cc23)cc1,inactive,–
O=c1c2ccccc2ccc2ccc(P(=O)(O)O)cc12,inactive,–
CCC(C)c1ccccc1N1CC(C(=O)N2CCN(S(=O)(=O)c3ccc(F)cc3)CC2)CC1=O (stereo not given),10.4 µM (active),–
S=C(NCCc1ccccc1)N1CCCCC1,inactive,–
Nc1nonc1-n1nnc(C(=O)N/N=C/c2ccc(Cl)cc2)c1-c1ccc2c(c1)OCO2,0.329 µM (active),–
COc1ccc(NC(=S)N2CCC(NC(=O)c3cccc(F)c3)CC2)cc1,inactive,–
Cc1cccc(C)c1NC(=O)CSc1nc2c([nH]1)c(=O)n(C)c(=O)n2C,inactive,–
Cc1cc(C)n(-c2nnc(N3CCN(c4ccccc4)CC3)nn2)n1,0.329 µM (active),–
COc1ccc(N2C(=O)c3ccccc3NC2c2ccc(OC)c(CN3CCOCC3)c2)cc1 (stereo not given),inactive,–
CCOC(=O)c1c(-c2cccc(N)c2)cn2ccccc12,inactive,–
O=C(NCC1(N2CCCCC2)CCCCC1)c1ccc(NS(=O)(=O)c2ccc(F)cc2)cc1,14.7 µM (active),–
Cc1cc(=O)[nH]c(Nc2cccc(Br)c2)n1,inactive,–
CCc1cc2c(NC(Cc3ccccc3)C(=O)O)ncnc2s1 (stereo not given),inactive,–
COc1cccc(N2CC(NS(=O)(=O)c3cccs3)CC2=O)c1 (stereo not given),inactive,–
Fc1ccc2[nH]c3c(N4CCN(Cc5ccc6c(c5)OCO6)CC4)ncnc3c2c1,5.22 µM (active),–
O=C1/C(=C/c2ccc(F)cc2)SC(=S)N1CCCC(=O)N1CCCCC1CCO (stereo not given),11.7 µM (active),–

SMILES,Potency,"activity change, negative = inhibition"
O=C(OC1CCOC1=O)c1cccc(S(=O)(=O)Nc2ccc(F)cc2)c1 (stereo not given),inactive,–
CC1(C)NC(=O)N(CC(=O)N2CCN(S(=O)(=O)c3ccccc3F)CC2)C1=O,inactive,–
O=C(Cc1ccc([N+](=O)[O-])cc1)Nc1ccc(C(=O)N2CCOCC2)cc1,inactive,–
COc1ccc(CS(=O)/C(Cl)=C(/Cl)C(=O)Nc2ccc(OC)nc2)cc1 (stereo not given),9.28 µM (active),–
COCCNC(=O)c1ccc(N2CCC3(CC2)OCCO3)c([N+](=O)[O-])c1,inactive,–
O=C(CCC(=O)c1ccccc1)NCc1cccc(C(F)(F)F)c1,inactive,–
CCN(C(=O)CSc1ncnc2sccc12)c1c(N)n(Cc2ccccc2)c(=O)[nH]c1=O,inactive,–
CC(Oc1ccc(F)cc1)C(=O)N1CCN(c2ncccn2)CC1 (stereo not given),inactive,–
Cc1ccsc1C(=O)NC1CCCCC1C (stereo not given),inactive,–
Cc1cccc(N(Cc2ccccc2)C(=O)c2cc(S(=O)(=O)N3CCOCC3)ccc2F)c1,11.7 µM (active),–
Cc1cc(Br)ccc1NC(=O)CN(C)C(=O)CN1C(=O)NC2(CCCC2)C1=O,inactive,–
Cc1ccc(N2C(=O)C3N=NN(CC(=O)N4N=C(c5cccc6ccccc56)CC4c4ccccc4)C3C2=O)cc1 (stereo not given),13.1 µM (active),–
O=C(COC(=O)CNC(=O)C1CCCCC1)NCc1ccccc1,inactive,–
Cc1ccc2c(c1)N(CC(=O)N1CCCC(C)C1)C(=O)CO2 (stereo not given),inactive,–
CCC(C)(C)NC(=O)C(c1cccn1C)N(Cc1ccc(C)cc1)C(=O)Cn1nnc2ccccc21 (stereo not given),inactive,–
COc1ccc(C)cc1Nc1nc(C)nc2c1oc1ccccc12,inactive,–
CN1/C(=c2/s/c(=C3/C(=O)N(c4ccccc4)NC3=Nc3ccccc3)n(C)c2=O)C(C)(C)c2ccccc21,13.1 µM (active),–
COc1ccc(/C=C/c2c(-c3cccc(C)c3)oc3ccc(-c4ccc5c(c4)OCO5)cc23)cc1,inactive,–
Cc1cc(-c2nnc(SCC(=O)Nc3ccc(S(N)(=O)=O)cc3)n2N)n[nH]1,inactive,–
COc1cc(-c2n[nH]c(=S)n2Cc2ccccc2)cc(OC)c1OC,inactive,–
O=C(Nc1cc(S(=O)(=O)N2CCOCC2)ccc1OCC(F)(F)F)c1ccc(N2CCCC2=O)cc1,inactive,–
Cc1ccc(-c2csc(NNC(=O)c3ccccc3)n2)cc1,2.33 µM (active),–
CSc1nc(-c2ccccc2)nc(C(Cl)Cl)n1,inactive,–
CCOC(=O)C1(CCOC)CCN(Cc2ccc(C(=O)OC)cc2)CC1,10.4 µM (active),–
COc1ccc(CCN(C)C(=O)C2CCCN(Cc3ccc(OC)c(OC)c3)C2)cc1OC (stereo not given),inactive,–
Cc1ccc(Cn2c(=N)c(S(=O)(=O)c3ccc(C)cc3)cc3c(=O)n4ccccc4nc32)cc1,inactive,–
O=C(c1cc(COc2ccc(F)cc2F)on1)N1CCOCC1,inactive,–

SMILES,Potency,"activity change, negative = inhibition"
COc1ccccc1C(=O)N1CC2(C)CC1CC(C)(C)C2 (stereo not given),inactive,–
Cc1cccc(N(C(=O)c2ccc(CN3CCOCC3)o2)C(C(=O)NC2CCCCC2)c2ccc(F)cc2)c1 (stereo not given),inactive,–
CN(C)c1ccc(/C=N/N(Cc2ccccc2)c2ccccc2)cc1,inactive,–
O=C(NCCO)C(=O)NCC(c1ccc2c(c1)OCO2)N1CCN(c2ccc(F)cc2)CC1 (stereo not given),inactive,–
O=C(CN1C(=O)NC2(CCCC2)C1=O)OCCOc1ccc(F)cc1,inactive,–
Cc1ccc(Nc2nnc(SCc3ccccc3)s2)cc1,inactive,–
COC(=O)c1ccc(-c2c(-c3ccccc3)ncc3cc(OC)c(OC)cc23)cc1,inactive,–
COc1cccc(CN(C)CC2CCCN(CCc3ccc(Cl)cc3)C2)c1OC (stereo not given),5.86 µM (active),–
CCn1c(C(O)c2cc(OC)ccc2OC)nc2ccccc21 (stereo not given),inactive,–
O=C(Nc1ccccc1Cl)Nc1cccc2cccnc12,inactive,–
O=C(c1ccccc1)c1ccc(OCC(O)CN2CCCC2)cc1 (stereo not given),inactive,–
Cc1ccc(NC(=O)COc2ccc(-n3ccnc3)cc2)cc1Cl,9.28 µM (active),–
N#Cc1c(/N=C/N2CCCC2)oc(-c2ccccc2)c1-c1ccccc1,4.65 µM (active),–
O=C(CC(n1cncn1)C(Cl)(Cl)Cl)c1ccc([N+](=O)[O-])cc1 (stereo not given),–,-32.2% [at 0.00184 µM]
CNc1nc(-c2ccccc2)cc(-c2ccccc2)n1,inactive,–
CC1(c2ccc(Cl)cc2Cl)NC(=O)N(CC(=O)Nc2cccnc2Cl)C1=O (stereo not given),inactive,–
Cc1ccc(C(=O)NCCN2CCOCC2)cc1C,inactive,–
Cc1cc2c(=O)n(CC(=O)NCC(=O)Nc3ccc(C(C)C)cc3)cnc2s1,inactive,–
O=C(CCCCn1c(=O)[nH]c2ccccc2c1=O)NCc1ccc2c(c1)OCO2,inactive,–
O=C(Nc1ccccc1F)c1ccccc1-c1ccccc1,inactive,–
Cc1ccc(CS(=O)Cc2ccc(C(=O)N3CCOCC3)o2)cc1 (stereo not given),inactive,–
O=C(c1cc2cc(Br)cc(Br)c2oc1=O)N1CCOCC1,inactive,–
COc1ccc(N2CC(C(=O)N[C@@H](C)C(=O)N3CCCCC3)CC2=O)cc1 (stereo not given in full),inactive,–
CCOC(=O)c1c(NC(=O)C2(C)Cc3ccccc3C(=O)O2)sc2c1CCCC2 (stereo not given),inactive,–
